PHOSPHO1 block = PHOSPHO1 (human) inhibition; Q8TCT1; recombinant PHOSPHO1, absorbance phosphatase assay; inhibition, % at 13.3 µM; hit rate 1.1% among 290,000; AID 1565; in the data active = inhibition above about 60%
Target sequence (Q8TCT1 whole entry, looked up): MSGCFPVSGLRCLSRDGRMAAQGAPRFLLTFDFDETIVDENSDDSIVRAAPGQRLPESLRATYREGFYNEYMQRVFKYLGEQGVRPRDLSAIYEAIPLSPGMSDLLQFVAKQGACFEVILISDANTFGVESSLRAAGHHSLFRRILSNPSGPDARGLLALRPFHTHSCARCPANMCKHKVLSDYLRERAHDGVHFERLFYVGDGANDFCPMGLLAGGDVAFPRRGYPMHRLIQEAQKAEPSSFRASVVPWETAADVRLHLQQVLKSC
NadD block = inhibitors of Staphylococcus aureus NadD; purified NadD enzyme, colorimetric absorbance read-out; inhibition, % at 20 µM; hit rate 0.78% among 360,000; in the data active = inhibition above about 26%
UBC9 SUMO inh = SUMOylation inhibition. HTRF SUMOylation assay, SAE1/SAE2 + UBC9, in vitro. hit rate 0.36% among 290,000. inhibition, % at 35 µM; in the data active = inhibition above about 50%, passing the limit was not always enough
Target sequence (P63279 whole entry, looked up): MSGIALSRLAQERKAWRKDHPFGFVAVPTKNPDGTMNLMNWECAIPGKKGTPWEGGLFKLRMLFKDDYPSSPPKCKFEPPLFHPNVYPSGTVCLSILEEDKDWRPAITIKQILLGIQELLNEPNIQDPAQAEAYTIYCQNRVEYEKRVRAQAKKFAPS
pCIP destab = lowers stability of the mouse p/CIP coactivator protein. Q05BA5. F442A p/CIP-EGFP cells, EGFP fluorescence, 16 h. decrease of EGFP signal, % at 10 µM. hit rate 0.01% among 290,000. AID 1984;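 active = EGFP signal decrease of at least 30% at 10 µM or well 3 SD below plate mean, unless failing retest; inactive = the rest, including hits failing retest or dose response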
Large screens that a line does not name were inactive. Only some compounds are listed: those with a hit (about 1.8% of all), similar ones and a draw of the others.

Cc1ccc(OCC(=O)NNC(=O)C2CSC3(C)CCC(=O)N23)cc1 (centres undefined)	none (no result: PHOSPHO1 block, UBC9 SUMO inh, pCIP destab)
CCCC(C)(C)C(=O)N1CCC1(C)C(=O)Nc1cccc(OC)c1 (centres undefined)	none (no result: PHOSPHO1 block, UBC9 SUMO inh, pCIP destab)
COc1cnn(-c2ccccc2)c(=O)c1SCc1ccc(Cl)c(Cl)c1	PHOSPHO1 block 88
Cc1cc(C)c(C(=O)CSc2n[nH]c(-c3ccncc3)n2)c(C)c1	none
CC(=O)C1=C(C)NC(SCC(=O)c2cc(Cl)ccc2Cl)=C(C#N)C1c1ccco1 (centres undefined)	PHOSPHO1 block 77.8
Clc1cccc(-c2ccc(/C=N/n3cnnc3)o2)c1	none
N=c1c(C(=O)NCc2ccc(F)cc2)cc2c(=O)n3ccccc3nc2n1Cc1ccco1	NadD block 30.8
COC(=O)Nc1ccc2c(c1)N(C(=O)CCN1CCN3CCCC3C1)c1ccccc1CC2 (centres undefined)	none
COCCCN1C(=O)C(CC(=O)NCCCCc2ccccc2)CC(C(=O)N2CCOCC2)=C1C (centres undefined)	none (no result: PHOSPHO1 block, UBC9 SUMO inh, pCIP destab)
CC(=O)N(/N=C1\Sc2ccccc2C1=O)c1ccccc1C	none
Cc1ccc(-c2nn(-c3ccccc3)cc2C=C2SC(=S)N(CCS(=O)(=O)O)C2=O)cc1	NadD block 30.0 (no result: PHOSPHO1 block, UBC9 SUMO inh, pCIP destab)
C=CCSc1nnc2c(n1)OC(c1cccnc1)N(C(C)=O)c1ccccc1-2 (centres undefined)	none
COc1ccc(-n2c(-c3ccco3)n[nH]c2=S)cc1	PHOSPHO1 block 99.0
COC(=O)CCN1CCN(S(=O)(=O)c2ccccc2Br)CC1	PHOSPHO1 block 62
COc1cc(C2C(C#N)=C(N)N(Nc3ccccc3)C3=C2C(=O)CC(C)(C)C3)ccc1OCc1ccccc1 (centres undefined)	none
NS(=O)(=O)c1ccc(NC(=O)COC(=O)CSc2n[nH]c(-c3ccccc3)n2)cc1	PHOSPHO1 block 71
CC1(C)CC(N2CCN(c3ccccc3)CC2)=CC(=[N+]2CCCC2)C1	PHOSPHO1 block 86
CCn1c(CCCCc2n[nH]c(=S)n2CC)n[nH]c1=S	none
COc1cccc(CN2CCC2(C)C(=O)Nc2cccc(Oc3ccccc3)c2)c1OC (centres undefined)	none (no result: PHOSPHO1 block, UBC9 SUMO inh, pCIP destab)
COC(=O)c1c(C)oc2ccc(N(C(=O)Oc3ccccc3)S(=O)(=O)c3ccc(Cl)c([N+](=O)[O-])c3)cc12	NadD block 31
CCC(=O)Nc1c2c(nn1-c1ccc(C)cc1C)CSC2	PHOSPHO1 block 86.0
Cc1ccnc(NC(=O)c2ccc(S(=O)(=O)c3ccccc3)cc2)c1	PHOSPHO1 block 61
O=C1NC(=Nc2ccc(O)cc2)S/C1=C/c1ccco1	none
O=C(OCc1ccc([N+](=O)[O-])cc1)C1CC(=O)N(c2ccccc2)C1 (centres undefined)	none
CC(C)n1c(=O)c2ccccc2n1Cc1cn(C2CCCC2)nn1	none (no result: PHOSPHO1 block, UBC9 SUMO inh, pCIP destab)
COc1ccc(S(=O)(=O)N2CCC[C@@H]2C(=O)N2CCC[C@H]2C(=O)NCc2ccncc2)cc1C	none (no result: PHOSPHO1 block, UBC9 SUMO inh, pCIP destab)
c1cncc(-c2nn3c(Cn4cnc5ccccc54)nnc3s2)c1	PHOSPHO1 block 69.2
COc1c(Cl)cnn(-c2ccccc2)c1=O	none
COc1ccc(Cc2nn3c(-c4ccccc4OC)nnc3s2)cc1	none
CC(=O)C(C(C)=O)C1(O)C(=O)c2ccccc2C1=O	UBC9 SUMO inh 94
CCCOc1ccc(CCc2n[nH]c(=S)n2Cc2ccccc2)cc1	PHOSPHO1 block 79.0
Cc1[nH][nH]c(=O)c1C(c1c(C)[nH][nH]c1=O)c1cn(Cc2ccccc2Cl)c2ccccc12	UBC9 SUMO inh 70
O=C(NCCc1c[nH]c2ccccc12)C(=O)NCC1OCCCN1S(=O)(=O)c1cccs1 (centres undefined)	none
Cc1cc(-c2nn(-c3ccccc3)cc2/C=C2\SC(N)=NC2=O)ccc1OC(C)C	NadD block 35
COc1ccc(NC(=O)c2nc3nc(C)cc(C(F)F)n3n2)cc1OC	none
COc1ccc(Cc2nn3c(Cn4nnc5ccccc54)nnc3s2)cc1	PHOSPHO1 block 68.9
S=C(Nc1cccnc1)N1CCc2ccccc21	none
CC(C)(CO)NCc1c(OCc2ccc(Cl)cc2)ccc2ccccc12	none
O=C(Nc1cccc(-c2csc(Nc3ccc(Cl)cc3)n2)c1)c1cc([N+](=O)[O-])cc(C(F)(F)F)c1	NadD block 42
Cc1cc(C(=O)N/N=C/c2cc(Br)ccc2OC(=O)c2ccccc2)n[nH]1	none
CN(C)C(=O)CSc1cccc2cccnc12	PHOSPHO1 block 71
CC(=O)C1=C(C)NC(SCC(=O)c2ccc(Cl)c(Cl)c2)=C(C#N)C1c1ccco1 (centres undefined)	PHOSPHO1 block 75.6
C/C(N)=C(/C#N)C(=O)CSc1nncn1-c1ccccc1	PHOSPHO1 block 68.1
Nc1ccc2nn(-c3ccccc3)nc2c1	UBC9 SUMO inh 66
C=CCn1c(COc2ccc(F)cc2)nnc1SCC(=O)NC(=O)NCc1ccco1	PHOSPHO1 block 93
Cc1ccc(SC(C)C(=O)Nc2cccnc2)cc1 (centres undefined)	PHOSPHO1 block 60
CCOC(=O)c1cnc(SCC(=O)Nc2sc(C)c(C)c2C#N)nc1N	PHOSPHO1 block 92
CC(C)(C)C(=O)Nc1sc2c(c1C(=O)Nc1ccccn1)CCCC2	none
O=C(COc1ccc(S(=O)(=O)N2CCOCC2)cc1)N1CCN(c2ccccc2)CC1	PHOSPHO1 block 68
Cc1ccnc(NC(=O)c2ccc(C(=O)c3ccccc3)cc2)c1	none (no result: PHOSPHO1 block, UBC9 SUMO inh, pCIP destab)
COc1cccc(OC)c1OCCN1CCC(C(=O)NC(c2ccc3c(c2)OCO3)c2ccccn2)CC1 (centres undefined)	none (no result: PHOSPHO1 block, UBC9 SUMO inh, pCIP destab)
N=C1/C(=C\c2ccc(-c3ccc(C(=O)O)cc3)o2)C(=O)N=C2SC=C(c3ccccc3)N12	NadD block 67.4
c1ccc(-c2nn3c(Cn4cnc5ccccc54)nnc3s2)cc1	PHOSPHO1 block 65.8
Cc1ccccc1C(=O)c1cccn1CC(=O)NCCCc1ccccc1	none
CCc1n[nH]c(=S)n1/N=C/c1ccc2c(c1)OCO2	PHOSPHO1 block 103
CN(C)C=Nc1ccc2nc3c(cc2c1)[nH]c1ccccc13	UBC9 SUMO inh 50
COc1ccc(Cn2c(-c3ccc(OC)cc3)n[nH]c2=S)cc1	none (no result: PHOSPHO1 block)
C=CCn1c(-c2cccc([N+](=O)[O-])c2)n[nH]c1=S	none
Cc1ccccc1-c1cc2c(nn1)-c1ccccc1C2=O	UBC9 SUMO inh 88
COc1cc(OC)cc(-c2n[nH]c(=S)n2-c2cc(OC)ccc2OC)c1	PHOSPHO1 block 81.6
Cc1cc2c(cc1S(=O)(=O)NCc1ccc(N(C)C)cc1)OCC(=O)N2	none
COc1ccc([C@@]23Oc4cc(OC)cc(OC)c4[C@]2(O)[C@H](O)[C@H](C(=O)N(C)C)[C@H]3c2ccccc2)cc1	none (no result: PHOSPHO1 block, UBC9 SUMO inh, pCIP destab)
COc1ccc(CCNC(=O)Nc2ccc3c(c2)c(=O)n(C)n3CC=C(C)C)cc1OC	none (no result: PHOSPHO1 block, UBC9 SUMO inh, pCIP destab)
CCc1cc[n+](-c2nc([O-])sc2C=O)cc1	PHOSPHO1 block 79
Cc1ccc(-n2nc3c(c2NC(=O)C(C)(C)C)CSC3)c(C)c1	PHOSPHO1 block 88.3
Cc1cccc(-c2cnn(-c3cccc([N+](=O)[O-])c3)c2N)c1	none
CSc1ccc(C2=C/C(=C3/SC(=S)NC3=O)c3ccccc3O2)cc1	NadD block 38 (no result: PHOSPHO1 block, UBC9 SUMO inh, pCIP destab)
S=C(Nc1cccc2ccccc12)NN1CCCCCC1	none (no result: PHOSPHO1 block, UBC9 SUMO inh, pCIP destab)
Nn1c(-c2ccco2)n[nH]c1=S	PHOSPHO1 block 85.5
